A selection: hits, their analogues and other compounds. The true share with any hit is near 7.3%.
HCV inh: blocks hepatitis C virus; Huh7.5.1 HCVcc-Cre infection, luciferase reporter, 44 h; Potency, µM (titrated, usually from 41.8 µM), usual class: inhibitors; 340,000 compounds, 3.4% hits; active = well fitted inhibition curve with a large enough effect; inconclusive = small, poorly fitted or top-dose-only effect, or another doubt; inactive = no such curve, though single readings can be large or run the other way
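Antiviral activity was scored by luciferase reporter output from cells infected with HCVcc-Cre (~0.5 moi) in presence of compound, 44 h infection period, cells seeded 1,000/well 4 h prior.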
VACV mCherry inh: inhibitors of vaccinia virus infection (mCherry reporter signal); Vaccinia virus mCherry reporter infection, fluorescence; Potency, µM (top dose mostly 36.5 µM), usual class: inhibitors; 310,000 compounds, 0.63% hits; calls by dose curve; tested in A549 cells; note: nearly all actives have a fitted effect of over 35% in size
HCMV antiviral: blocks human cytomegalovirus replication | activity change, negative = inhibition, % at 57.5 µM | AID 1259415 | 410,000 compounds, 4.5% hits | HFF cells, HCMV-luciferase reporter, 72 h; stronger effect = lower value; in the data active = activity change below about -60%; inconclusive = no clear call, values can overlap the other calls; inactive = above about -39%
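Two compound doses tested in HFFs infected with HCMV-luciferase, MOI 1 PFU/cell, 72 h at 37C. Lysate luminescence read with OneGlo; data normalized against buffer-only and 10uM Salinomycin inhibitor controls.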
FMDV antiviral: foot and mouth disease virus antiviral activity; Potency, µM (highest dose often 57.9 µM), hits mostly inhibitors; 410,000 compounds, 1.2% hits; AID 1159524; FMDV antiviral cell-based qHTS; calls by dose curve; tested in HEK293T cells; note: read-out not given here; nearly all actives have a fitted effect of over 45% in size
VACV Venus inh: vaccinia inhibition (Venus reporter) | Vaccinia virus Venus reporter expression, fluorescence | Potency, µM (series often up to 36.5 µM), actives largely listed as inhibitors | 330,000 compounds, 0.46% hits; calls by dose curve; tested in A549 cells; note: nearly all actives have a fitted effect of over 30% in size
Numbers stand for hits; i = inactive; ? = inconclusive; nt = no result shown; + = active, no number; ! = a repeat was not active; [ ] = remark or other dose.

SMILES | HCV inh | VACV mCherry inh | HCMV antiviral | FMDV antiviral | VACV Venus inh
Cn1c(Oc2ccc(Cl)cc2)nc2c1c(=O)n(Cc1ccc(F)cc1)c(=O)n2C | nt | i | i | 16µM | i
CC(C)(CNC(=O)c1cc([N+](=O)[O-])ccc1N1CCC(Cc2ccccc2)CC1)N1CCOCC1 | ? | nt | -63 | i | nt
Cc1ccc(S(=O)(=O)Nc2ccc(-c3nnc(SCc4ccccc4Cl)o3)cc2)cc1 | i | i | -83 | i | i
C/C(=N\Nc1nncc2ccccc12)c1ccc(O)cc1 | 7.1µM | ? | i | i | i
CCN(CC)c1ccc(NC(=O)COc2ccccc2C#N)cc1S(=O)(=O)Nc1ccc(OC)cc1 | ? | i | i | i | i
COc1ccccc1NC(=O)C1CCCN(c2cnccn2)C1 (stereo not drawn) | i | nt | i | i | nt
CC1CCCC(C)N1C(=O)Cn1c(SCC(=O)NCc2ccc3c(c2)OCO3)nc2ccccc21 (stereo not drawn) | i | i | -68 | i | i
CC1CC(C)CN(S(=O)(=O)c2ccc(C(=O)N3CCCC3)cc2)C1 (stereo not drawn) | i | i | ? | i | i
CC(=O)c1cccc(NC(=O)NCCc2c[nH]c3ccccc23)c1 | i | i[7.34 µM] | -82.0 | i | i[7.34 µM]
CC(C)(C)C(C(=O)Oc1ccccc1)c1ccccc1 (stereo not drawn) | i | i | i | i | i
COc1ccc(-c2nc3cc(NC(=O)Cc4ccc(OC)c(OC)c4)ccc3o2)cc1 | 7.1µM | nt | -76 | ? | nt
CCOC(=O)c1c(NC(=O)COc2ccc3ccc(=O)oc3c2)sc(C(=O)N(C)C)c1C | i | i | i | i | i
COc1ccc(OC2CCN(S(=O)(=O)c3cccc(F)c3)CC2)cc1 | ? | i | -97 | ? | i
Cc1ccc(C)c(/C=C/C(=O)c2ccccc(=O)c2O)c1 | ? | 14µM | -101 | ? | ?
CC(C)(C)c1ccc(-n2ncc3c2CCCC3NC(=O)CCn2cncn2)cc1 (stereo not drawn) | i | i | -68 | i | i
Cc1ccccc1OCC(=O)Nc1ccc2nc(SCC(=O)N3CCCC3)sc2c1 | nt | i | i | i | i
CN(C)C(=O)/C(=C\c1ccc(-c2cccc([N+](=O)[O-])c2)o1)NC(=O)c1ccccc1 | ? | i | ? | i | ?
C=CCn1c(-c2cccs2)nc2nc3ccccc3nc21 | i | nt | i | i | i
O=C1NC(=O)C(=Cc2ccc(SC3CCCCC3)o2)C(=O)N1 | i | nt | i | 18µM | nt
CCOC(=O)N1CCc2c(sc3c2c(=O)n(-c2ccc(F)cc2)c(=O)n3CC(=O)c2ccc(Cl)cc2)C1 | nt | i | i | i | i
CCc1ccc(NC(=O)c2cnccn2)cc1 | i | i | i | i | i
Cc1cc(C)cc(C(=O)NC(CC(N)=O)c2ccc(NC3CCCC3)c([N+](=O)[O-])c2)c1 (stereo not drawn) | i | i | i | i | i
CCn1c2ccccc2c2cc(NC(=O)CSc3nnc(-c4ccccc4)o3)ccc21 | 7.1µM | ? | i | i | i
COC(=O)c1c(C)[nH]c(C(=O)/C=C/c2ccc(C)cc2)c1C | i | nt | -90 | ? | nt
CCn1c2ccccc2c2cc(C3C(C#N)=C(C)NC(C)=C3C#N)ccc21 | 11µM | i | i | nt | i
SMILES | HCV inh | VACV mCherry inh | HCMV antiviral | FMDV antiviral | VACV Venus inh
O=C(COc1ccccc1C(=O)Nc1ccccc1F)Nc1ccc(Br)cc1 | nt | i | nt | nt | i
COc1cc(Nc2ccccn2)cc(C(=O)Nc2cccc(C(F)(F)F)c2)c1 | ? | ? | -69! | ? | ?
COc1ccc2sc(-c3ccc(SC)cc3)c(C#CC(C)(C)O)c2c1 | 2.8µM | ? | i | i | ?
COc1ccccc1N1CCN(C(=O)c2ccc(CS(=O)c3ccccc3C)o2)CC1 (stereo not drawn) | nt | i | i | ? | i
Cc1cc(C(=O)N/N=C/c2ccc([N+](=O)[O-])o2)c(C)o1 | ? | nt | -61 | ? | nt
CCCCNC(=O)C(CC)Sc1nc2ccccc2c(=O)n1CCc1ccc(OC)c(OC)c1 (stereo not drawn) | nt | i | i | i | i
COc1ccccc1NC(=O)CN1C(=O)c2cccc3cccc1c23 | nt | i | i | i | i
CC(C)c1ccc(NC(=O)C2CCN(S(=O)(=O)c3ccc4c(c3)NC(=O)CO4)CC2)cc1 | ? | nt | -68 | ? | nt
Cn1nc(C(=O)NCc2cccc(Cl)c2)c2c1-c1ccccc1SC2 | nt | i | ? | i | i
O=C(COc1ccc(Br)cc1Br)NC1CCCC1 | ? | nt | -63 | i | nt
Cc1ccc(Cl)cc1NC(=O)Cn1cc2c(n1)CCCCC2 | nt | i | i | i | i
CCOC(=O)c1c(C2CC2)csc1NC(C)=O | ? | i | -64.9 | i | i
Cc1ccc(C2=NN(C(=O)CCl)C(c3ccco3)C2)o1 (stereo not drawn) | 8.9µM | i | -100 | ? | i
COc1ccccc1N(CC(=O)NCCSCc1ccccc1)S(=O)(=O)c1ccc(C)cc1 | 25µM | ? | -63! | 35µM | ?
Cc1[nH]n2c(=O)cc(C(C)(C)C)nc2c1-c1ccccc1 | 10µM | 10µM | -62 | i | ?
CCC(NC(=S)NC1CCCCC1)c1ccc(C(C)C)cc1 (stereo not drawn) | nt | nt | i | nt | nt
CC(C)(C)C(=O)Nc1ccc(-c2nc3ccccc3s2)cc1 | nt | i | -103 | 4.5µM | i
COc1cc2c(cc1OC)C(C)N(C(=S)Nc1ccccc1)CC2 (stereo not drawn) | i | i | i | i | i
COc1cccc(Cn2c(=O)n(-c3cc(C)cc(C)c3)c(=O)c3oc4ccccc4c32)c1 | nt | i | i | i | i
O=C(Nc1ccc(F)cc1)c1cccnc1Oc1ccccc1 | i | i | i | i | i
CC(=O)Nc1ccc(NC(=O)Cn2c(CC(=O)N3CCCC3)nc3ccccc32)cc1 | i | nt | -88 | i | nt
Cc1ccc(Cl)cc1N1CCN(C(=O)c2ccc(CS(=O)c3ccccc3)o2)CC1 (stereo not drawn) | nt | i | i | i | i
Cc1onc(-c2ccc(Cl)cc2)c1-c1ccnc(SCC(=O)Nc2cc(Cl)cc(Cl)c2)n1 | 16µM | i | i | i | i
CC12CCC(=O)N1C(C(=O)Nc1ccccc1N1CCCC1)CS2 (stereo not drawn) | ? | ? | i | i | i
Cc1cc(Cl)c(OCCCN(C)C)c(Br)c1 | i | i | i | i | i
SMILES | HCV inh | VACV mCherry inh | HCMV antiviral | FMDV antiviral | VACV Venus inh
CCN(CC)c1ccc(NC(=O)c2ccccc2Br)cc1S(=O)(=O)Nc1ccccc1OC | ? | i | i | i | i
Cc1ccc(Cl)cc1Nc1nn2c(=O)c3ccc(C(=O)NCc4cccs4)cc3nc2s1 | nt | ? | -98 | ? | ?
CCN(Cc1ccccc1)S(=O)(=O)c1ccc(C(=O)N(CCCN(C)C)c2nc3ccc(F)cc3s2)cc1 | ? | i | -80 | i | i
CC(=O)Nc1ccc(/C=C/c2ccnc3ccccc23)cc1[N+](=O)[O-] | nt | i | nt | nt | i
CCOC(=O)c1ccc(-c2ccc(/C=C(\C#N)c3nc4ccc(C)cc4[nH]3)o2)cc1 | nt | ? | -79.2 | i | i
O=C(c1cc2nc(-c3ccc(F)cc3)cc(C(F)(F)F)n2n1)N1CCCCC1c1cccnc1 (stereo not drawn) | 7.9µM | ? | -90 | 18µM | ?
O=C(CSc1ccc(Cl)cc1)Nc1ccc(N2CCN(C(=O)c3ccco3)CC2)cc1 | i | nt | i | 20µM | i
CCOc1ccc(CN2CCOc3ccc(C(O)c4cccnc4)cc3C2)cc1 (stereo not drawn) | nt | i | nt | i | i
Cc1cc(C)n2nc(C(=O)N/N=C/c3c4ccccc4cc4ccccc34)nc2n1 | i | i | -75.9 | ? | i
